Source: PubChem BioAssay (National Center for Advancing Translational Sciences (NCATS))
Sm TGR inh = qHTS Assay for the Inhibitors of Schistosoma Mansoni Peroxiredoxins; Potency, µM (titrated, usually from 114 µM), hits mostly inhibitors; purified TGR, DTNB reduction, TNB absorbance 405 nm; AID 485364, 2010; 3% of 360,000 active; note: nearly all actives have a fitted effect of over 60% in size
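TGR 20 nM + NADPH 100 uM (dispensed conc.), cpd preinc 15 min RT; start with NADPH (500 uM addition) then DTNB (15 mM addition). Kinetic TNB absorbance, 405 nm filter. Four-parameter Hill fit across titration.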
FMDV inh = High Throughput Screening for Foot and Mouth Disease Virus Antivirals | FMDV antiviral cell-based qHTS | Potency, µM (titrated, usually from 57.9 µM), hits mostly inhibitors | 1.2% of 410,000 active | AID 1159524, 2015; calls by dose curve; tested in HEK293T cells; note: read-out not given here; nearly all actives have a fitted effect of over 45% in size
HCV inh = qHTS Assay for Inhibitors of Hepatitis C Virus (HCV). Huh7.5.1 HCVcc-Cre infection, luciferase reporter, 44 h. Potency, µM (series often up to 41.8 µM), most hits filed as inhibitors. 3.4% of 340,000 active. AID 651820, 2012
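Infectious HCV cell culture screen: compound-treated cells (1,000/well, pre-plated 4 h) are infected with HCVcc-Cre at roughly 0.5 moi and grown 44 h. Infection is quantified by luciferase signal after 15 min substrate incubation at room temperature.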
MARV entry inh = qHTS for inhibitors of binding or entry into cells for Marburg Virus; Marburg virus pseudotyped entry inhibition, cell reporter; Potency, µM (series often up to 37.8 µM), most hits filed as inhibitors; 1.8% of 300,000 active; calls by dose curve; tested in HEK293 cells
Lassa entry inh = qHTS for Inhibitors of binding or entry into cells for Lassa Virus | Lassa virus pseudotype entry inhibition, cell reporter | Potency, µM (highest dose often 37.9 µM), most hits filed as inhibitors | 1.2% of 300,000 active; calls by dose curve; tested in HEK293 cells; note: nearly all actives have a fitted effect of over 50% in size
RE007 growth inh = qHTS Assay for Inhibitors of the HIV-1 protein Vpr | S. pombe RE007 Vpr strain, BacTiter-Glo ATP luminescence, 24 h | Potency, µM (doses to about 92.2 µM), actives largely listed as inhibitors | 0.21% of 360,000 active | AID 651644, 2012; active = well fitted falling curve with a large enough effect; inconclusive = small, poorly fitted or top-dose-only effect; inactive = no such curve, though single readings can be large or run the other way; note: nearly all actives have a fitted effect of over 50% in size
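Fission yeast RE007 carrying one integrated HIV-1 vpr copy, seeded at OD 0.01 in PMG+AL medium with 23 nL pinned compound. Grown 24 h at 30 degrees; viability read by BacTiter-Glo luminescence after 5 min.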
Large screens that a line does not name were inactive. Compounds with a hit are over-represented: about 7.2% of the library has one in this group of screens. Unless noted, calls come from the whole dose curve; as a rule, active = well fitted curve in the direction sought with a large enough effect; inconclusive = small, poorly fitted or top-dose-only effect, or another doubt; inactive = no such curve, though single readings can be large; an effect the other way counts as inactive or inconclusive.

COc1ccc2nc3oc(C(=O)N4CCN(c5cc(C)ccc5C)CC4)cc3cc2c1	Sm TGR inh 89µM, Lassa entry inh inconclusive (no result: HCV inh, RE007 growth inh)
O=[N+]([O-])c1ccc(Sc2nnnn2-c2ccccc2)nc1	Sm TGR inh 14µM, FMDV inh 22µM, HCV inh inconclusive, MARV entry inh 13µM, Lassa entry inh inconclusive, RE007 growth inh inconclusive
CSc1ccc2c(c1)C(N1CCN(C)CC1)Cc1ccccc1S2 (stereo unspecified)	FMDV inh inconclusive, HCV inh inconclusive, MARV entry inh 6.31µM, Lassa entry inh 18.3µM
Cc1cc(C)nc(NC(=NCCc2c[nH]c3ccccc23)NC(=O)Nc2ccc(Cl)cc2)n1	HCV inh 11µM, MARV entry inh inconclusive (no result: RE007 growth inh)
O=C(NC(=S)NC1CCCCC1)c1ccc(F)cc1	Sm TGR inh 28.2µM, MARV entry inh inconclusive, Lassa entry inh inconclusive, RE007 growth inh inconclusive
CC(C)CC1N=C2c3ccccc3N=C(SCC(=O)NCCc3ccc(Cl)cc3)N2C1=O (stereo unspecified)	none (no result: HCV inh, MARV entry inh, RE007 growth inh)
O=C(NCc1ccco1)C12CC3CC(C1)CC(C(=O)NCc1ccco1)(C3)C2	Sm TGR inh 40µM
COc1cc(C2C(C#N)=C(N)Oc3cc(O)ccc32)cc(OC)c1OC (stereo unspecified)	MARV entry inh 1.83µM, Lassa entry inh inconclusive (no result: FMDV inh)
C[C@H](NC(=O)C1CCN(S(=O)(=O)c2ccccc2)CC1)C(=O)NC1CC1	none (no result: Sm TGR inh, HCV inh, MARV entry inh, Lassa entry inh)
Cc1nnsc1-c1nc2ccccc2n1C(CCc1ccccc1)c1nc2ccccc2[nH]1 (stereo unspecified)	none (no result: Sm TGR inh, HCV inh, MARV entry inh, Lassa entry inh)
COc1ccc(CCNC(=O)c2ccncc2)cc1OC	none
COc1ccc2cc3cc(C(=O)NCCc4ccccc4)sc3nc2c1Cl	none (no result: HCV inh, MARV entry inh, RE007 growth inh)
CCn1c(SCC(=O)c2ccccc2)nnc1-c1cccc(Cl)c1	none (no result: HCV inh, RE007 growth inh)
CCSc1nc2ccccc2n1C(=O)/C=C/c1ccc(OC)c(OC)c1	FMDV inh 20µM, HCV inh inconclusive, MARV entry inh inconclusive, Lassa entry inh 6.3µM (no result: RE007 growth inh)
O=C(NCCCN1CCCC1)C1CCN(C(=O)c2cc3sccc3n2Cc2ccc(F)cc2)CC1	HCV inh 25µM, MARV entry inh inconclusive
Cc1ccccc1Nc1nc(N)nc(-c2oc3ccccc3c2C)n1	MARV entry inh inconclusive
CCOC(=O)CN1c2ccccc2NC(=O)CC1C (stereo unspecified)	Sm TGR inh 32µM (no result: MARV entry inh, Lassa entry inh)
O=C(c1ccc(CS(=O)c2ccccc2Cl)o1)N1CCCCCC1 (stereo unspecified)	Sm TGR inh 40µM (no result: MARV entry inh, Lassa entry inh)
O=C(N/N=C/C=C/c1ccco1)c1cccnc1	Sm TGR inh 22µM (no result: FMDV inh)
COc1ccccc1CCNC(=O)CCc1c(C)c2cc3c(C)coc3c(C)c2oc1=O	none (no result: HCV inh, RE007 growth inh)
CN(C(=O)c1sc2nc(N3CCOCC3)c3c(c2c1N)CCCC3)c1ccccc1	FMDV inh inconclusive, HCV inh 11µM, MARV entry inh inconclusive, Lassa entry inh 3.5µM
CCCn1c(C(=O)OC)cc2c1ccn2-c1ccc(F)cc1	HCV inh 32µM
CN1OC[C@@H]2CN(S(=O)(=O)c3cccc(C(F)(F)F)c3)[C@H](c3ccc(N4CCCCC4)cc3)C[C@@H]21	none (no result: Sm TGR inh, HCV inh, MARV entry inh, Lassa entry inh)
CC(=C\c1ccccc1)/C=C1/SC(=S)N(CCCC(=O)O)C1=O	FMDV inh inconclusive, MARV entry inh inconclusive, Lassa entry inh inconclusive
CCn1c2ccccc2c2cc(C3C(C#N)=C(N)OC4=C3C(=O)CC(C)(C)C4)ccc21 (stereo unspecified)	none (no result: FMDV inh, HCV inh, Lassa entry inh, RE007 growth inh)
COc1cccc([C@@H]2Oc3ccc(Br)cc3C(=O)[C@@H]2OC(=O)N[C@H]2CCCc3ccccc32)c1	none (no result: Sm TGR inh, FMDV inh, HCV inh, Lassa entry inh, RE007 growth inh)
Cc1ccc(Cn2c(=N)n(CC(O)c3ccco3)c3ccccc32)cc1 (stereo unspecified)	FMDV inh inconclusive, HCV inh inconclusive, MARV entry inh 11.2µM
CCOC(=O)c1cc(S(=O)(=O)N2CCN(c3cc(C)ccc3C)CC2)[nH]n1	none (no result: HCV inh, MARV entry inh, RE007 growth inh)
COc1ccc(-c2nc3c4ccccc4ccn3c2CN2CCCCC2)cc1	HCV inh inconclusive (no result: Sm TGR inh, MARV entry inh, Lassa entry inh)
COc1cc2c(cc1OC)CN(c1ccc([N+](=O)[O-])cc1C#N)CC2	FMDV inh 32µM, HCV inh inconclusive, MARV entry inh inconclusive
CCOC(=O)C1CCCN(Cc2cc(OC)c(O)c(OC)c2)C1 (stereo unspecified)	Sm TGR inh 16µM
COC(=O)c1cnc(NC(=O)C2(C)CCCN(C(C)=O)C2)s1 (stereo unspecified)	none (no result: Sm TGR inh, HCV inh, MARV entry inh, Lassa entry inh)
Cc1cc(SCC(=O)N/N=C/c2ccc(O)cc2O)c(C)cc1Br	FMDV inh inconclusive, HCV inh inconclusive, MARV entry inh inconclusive, Lassa entry inh 4.61µM
C=CC[C@]12C=C(OC)C(=O)C(OC)=C1O[C@@H](c1ccc3c(c1)OCO3)[C@H]2C	HCV inh inconclusive (no result: Sm TGR inh, MARV entry inh, Lassa entry inh)
Nc1nc(Cl)c(C=O)c(N2CCCCC2)n1	HCV inh 10µM, Lassa entry inh inconclusive
O=C(O)c1ccc(Cn2cnc3scc(-c4ccccc4)c3c2=O)cc1	none
O=C(Nc1nc2ccccc2[nH]1)c1ccc(OC(F)F)cc1	FMDV inh 13µM, HCV inh inconclusive, MARV entry inh inconclusive, Lassa entry inh inconclusive
Cc1cccc(CSc2ncc(Cl)c(C(=O)Nc3nc4ccc(F)cc4s3)n2)c1	none (no result: HCV inh, RE007 growth inh)
COc1ccc(NC(=O)c2ccc(CN3C(=O)CCn4nc(C)cc43)cc2)c(OC)c1	none (no result: HCV inh, MARV entry inh, RE007 growth inh)
COc1ccc(CCN(C)Cc2c(O)ccc3cc(Br)ccc23)cc1OC	Sm TGR inh 4µM, FMDV inh inconclusive, MARV entry inh inconclusive
COc1ccc(C2(C(=O)c3ccccc3)C(=O)c3ccccc3C2=O)cc1	Sm TGR inh inconclusive, HCV inh 3.5µM (no result: MARV entry inh, Lassa entry inh)
CC(/C=C1\SC(=O)N(CCCC(=O)O)C1=O)=C\c1ccccc1	FMDV inh 0.89µM, MARV entry inh 0.5µM, Lassa entry inh 0.79µM
O=C(/C=C/c1ccccn1)NCC1Cc2cccc(-c3ncccn3)c2O1 (stereo unspecified)	none (no result: Sm TGR inh, HCV inh, MARV entry inh, Lassa entry inh, RE007 growth inh)
O=C(N/N=C1/C[C@@H](O)[C@@H](O)[C@@H]2[C@@H]3C(=O)N(C[C@@H]4CCCO4)C(=O)[C@H]3CC[C@@H]12)OCc1ccccc1	none (no result: Sm TGR inh, FMDV inh, HCV inh, Lassa entry inh, RE007 growth inh)
